About 27,000 (9.3%) of roughly 290,000 compounds were called active. Shown is part of a subset that was picked to be rich in actives. A number with no mark means an inactive call. Cut-off read from the data, not from the text of the source: active = inhibition mostly above about 28% (no sharp cut-off); inactive = mostly below about 43%.
Test: A qHTS for Small Molecule Inhibitors of Shiga Toxin; note: 0% is about no effect
Conditions: Vero cells, Shiga toxin protein synthesis inhibition reporter; at 38.7 µM, hits give high values

| SMILES | inhibition |
| --- | --- |
| COc1ccc(C(=O)Nc2nncs2)c(OC)c1 | 62.3% (active) |
| O=C(c1ccccc1)N1CCC(CC2CC(c3ccc(Cl)cc3)=NO2)(C(=O)NCC2CCCCC2)CC1 (centres undefined) | -0.8% |
| Cc1ccnc(NC(=O)C2CCN(S(=O)(=O)c3c(C)c(C)cc(C)c3C)CC2)c1 | 8.68% |
| Cn1c(=NC(=O)c2ccco2)sc2cccc(F)c21 | 102% (active) |
| COc1ccccc1OCc1nc2ccccc2s1 | 63.5% (active) |
| COc1ccc(-c2noc(CSc3ccc(C)cc3)n2)cc1 | 14.3% |
| O=C(NCC1CCC(C(=O)O)CC1)OCc1ccccc1 (centres undefined) | -15.3% |
| Cc1c(C)n(Cc2ccc(Cl)cc2)c2ccc(C(=O)NCCCN3CCOCC3)cc12 | -12.7% |
| Cc1c(C(=O)N2CCN(c3ccc(F)cc3)CC2)oc2c1C(=O)CCC2 | -4.3% |
| CC(C)n1cnc2c(Nc3cccc(Cl)c3)nc(N(CCO)CCCO)nc21 | -2.33% |
| COc1ccc(-c2n[nH]c3c2CN(C(=O)c2ccc(F)cc2)CC3)cc1 | -7.56% |
| CC(=NCc1ccco1)C1=C(O)c2ccccc2C1=O | 31.2% |
| Nc1nc(NC(=O)/C=C/c2ccccc2)nn1-c1ccccc1 | 27% |
| CCOC(=O)c1cc2ccccc2n1CC(=O)c1ccccc1 | 3.23% |
| CSCC[C@H](NC(=O)OC(C)(C)C)C(=O)N/N=C/c1cc2ccc(C)cc2nc1Cl | -11.9% |
| O=C(Cc1ccc([N+](=O)[O-])cc1)Nc1ccc(C(=O)N2CCOCC2)cc1 | 7.91% |
| O=C(C1CCCN(S(=O)(=O)c2ccccc2)C1)N1CCN(c2ccc(F)cc2)CC1 (centres undefined) | -6.64% |
| Nc1nc(CC(=O)CSc2ccc(Cl)cc2)nc(Nc2ccc(F)cc2)n1 | -6.2% |
| COc1ccc(NC(=O)CCCC(=O)c2ccccc2)cc1 | 6.27% |
| COc1ccc(CC(=O)NC(C)CCc2ccccc2)cc1 (centres undefined) | -4.86% |
| CC(=O)c1ccc(NC(=O)CCNS(=O)(=O)c2cc(Br)cnc2N)cc1 | -8.28% |
| COc1ccc(-c2cc(C(=O)NC(C(=O)O)C(C)C)c(C)o2)cc1OC (centres undefined) | 46.9% |
| CCC(O)C1CCN(Cc2cn(-c3ccc(OC)cc3)nc2-c2cccc(F)c2)CC1 (centres undefined) | 50.9% |
| CN(C)c1cccc(C(=O)N2CCC(n3nccc3NC(=O)C3CCOC3)CC2)c1 (centres undefined) | -1.93% |

| SMILES | inhibition |
| --- | --- |
| Cc1cc(-c2csc(N)n2)c(C)n1-c1ccccc1 | 34.4% |
| COc1ccc2c(c1)c(C(=O)N/N=C/c1cccs1)c(C)n2C | -4.44% |
| N#Cc1nc(Cc2cccc3ccccc23)oc1NCc1ccc2c(c1)OCO2 | 12.3% |
| O=C(Nc1ccc(S(=O)(=O)N2CCCC2)cc1Cl)C1=COCCO1 | -24.5% |
| C/C(=N\N(C)C)c1ccc(OCCOc2ccc([N+](=O)[O-])cc2)cc1 | 6.72% |
| O=C(CCc1ccccc1)NNC(=O)COc1ccc(Cl)cc1 | -14.5% |
| COc1cccc(C(=O)Nc2ccc(N3CCN(C(=O)c4ccco4)CC3)cc2)c1 | 2.21% |
| C/C(=N\NC(=O)c1ccccc1C)c1ccc(N2CCOCC2)cc1 | 40.6% |
| COc1ccc(CNC(=O)CN(c2ccc(OC)c(Cl)c2)S(=O)(=O)c2ccc(C)cc2)cc1 | 15.2% |
| Cn1c(=O)c2c(nc(N3CCCCCC3)n2CC(=O)c2ccc(Br)cc2)n(C)c1=O | 2.71% |
| COc1cc(NC(=O)c2ccc3c(c2)OCO3)ccc1NC(=O)c1cccs1 | 55.9% (active) |
| CC(C)CC(CCc1ccccc1)OS(N)(=O)=O (centres undefined) | 7.41% |
| CCOc1ccc(NC(=O)CCCCCN2C(=O)[C@@H]3Cc4ccccc4CN3C2=O)cc1 | 3.39% |
| COCC1CCCN(Cc2nc(-c3ccc4c(c3)OCO4)no2)C1 (centres undefined) | 53.7% (active) |
| NS(=O)(=O)c1ccc(CCNC(=O)CNC(=O)Cc2ccccc2)cc1 | -4.55% |
| O=C(N/N=C/c1cccnc1)c1ccc(NC(=O)c2ccc(F)cc2)cc1 | 12.4% |
| Cc1csc(NC(=O)CSc2nnc(-c3cccnc3)o2)n1 | -20.1% |
| O=C(NCCN1CCOCC1)c1ccc2c(c1)ncn2C1CCCC1 | -8.3% |
| CC(C)C(=O)Nc1c(C(=O)c2ccc(F)cc2)oc2ccccc12 | -3.91% |
| Cc1cccc(C(=O)Nc2ccc(CC(=O)O)cc2)c1 | 18.5% |
| O=C(NC1CCCCCCC1)c1cccs1 | 88.4% (active) |
| CCOC(=O)C(C)n1cnc2sc(C)c(C)c2c1=O (centres undefined) | 17.6% |
| COc1cccc(NC(=O)c2cc(S(=O)(=O)N3CCc4ccccc43)cn2C)c1 | 7.48% |
| COCC1CCN(C(=O)CCc2nnc(C3(c4ccc(Cl)cc4)CCC3)o2)C1 (centres undefined) | 59.4% (active) |

| SMILES | inhibition |
| --- | --- |
| O=C(O)c1ccc2c(c1)C(=O)N(c1ccc(/C=C/C(=O)c3ccccc3)cc1)C2=O | 70.9% (active) |
| CCN(CC)CCCSc1nc2ccccc2s1 | 47.9% |
| NC(=O)c1ccc(N2CCOCC2)nc1 | -13.6% |
| CC(C)(C)c1ccc(/C=C/C(=O)Nc2ncccn2)cc1 | -4.53% (active) |
| COc1ccc(C(=O)NCCNc2ccc([N+](=O)[O-])cn2)cc1 | -3.6% |
| COc1cc(OC)cc(C(=O)OCC(=O)Nc2sccc2C(N)=O)c1 | -3.26% |
| CC(=O)Nc1ccn(Cc2c(F)cccc2Cl)n1 | 64.3% (active) |
| Cc1ccc(Cl)cc1NC(=O)C1CCCN(c2cnccn2)C1 (centres undefined) | -10.6% |
| CC(C)C(=O)NCc1cc(-c2ccc(Cl)cc2)no1 | 10.8% |
| c1ccc(-n2ncc(-c3nn[nH]n3)n2)cc1 | -22.5% |
| Cc1ccc2c(c1)c1ncnc(N3CCc4ccccc4C3)c1n2C | 61.5% (active) |
| Cc1ccc2nc(-c3ccccn3)cc(C(=O)Nc3ccc4c(c3)OCO4)c2c1 | -7.35% |
| CN(C(=O)CCNC(=O)Cn1ccc2ccccc2c1=O)c1ccc(Br)cc1 | -19.7% |
| Cn1cc([N+](=O)[O-])c(C(=O)Nc2ccc3c(c2)OCCO3)n1 | 53.6% (active) |
| C=CCNC(=O)c1cc(-c2ccccc2O)on1 | 98.8% (active) |
| CN(C)S(=O)(=O)c1ccc(N2CCCC2)c(C(=O)Nc2cccc(F)c2)c1 | -10.4% |
| Cc1ccc(SCc2c(C(=O)N/N=C/c3cccnc3)nnn2-c2nonc2N)cc1 | -5.04% |
| Cc1ccc(-n2ncc3c2CC(C)(C)CC3NC(=O)Cc2c(C)noc2C)cc1 (centres undefined) | -6.91% |
| CCc1ccc(C(=O)COC(=O)c2ccco2)cc1 | 56.1% (active) |
| COc1ccc(-c2cc(C(=O)NCCCn3ccnc3)no2)cc1 | 46.8% |
| O=C(O)/C=C/C(=O)Nc1ccc(F)cc1F | -11.9% |
| COCCNc1nc(-n2nc(C)cc2C)nc2sc3c(c12)CCCC3 | 51.2% (active) |
| COc1ccc2[nH]c(C(=O)N3CCN(C)CC3)c(C)c2c1 | -9.68% |
| COc1ccc(OC)c(NC(=O)C2CCCN2S(=O)(=O)c2cccc3nsnc23)c1 (centres undefined) | -4.24% |

| SMILES | inhibition |
| --- | --- |
| O=C(Nc1ccccc1)c1ccco1 | 19.7% |
| COc1cccc(N(CC(=O)Nc2cccc(F)c2)S(C)(=O)=O)c1 | 12.9% |
| Fc1ccc2nc(N3CCCCC3)sc2c1 | 82% (active) |
| O=C(/C=C/c1ccc(OCc2c(F)cccc2Cl)cc1)N1CCOCC1 | 54.8% |
| COc1ccc(OCC(=O)NCCS(=O)(=O)N2CCN(c3ccc(F)cc3)CC2)cc1 | -4.29% |
| Cc1ccc(NC(=O)c2cccnc2C(=O)Nc2ccc(C)cc2)cc1 | 20.9% |
| CC(=O)N1c2ccc(S(=O)(=O)NCCC(=O)N(C)C3CCCCC3)cc2CC1C (centres undefined) | 2.29% |
| COc1ccc(N(CC(=O)NCc2ccc(F)cc2)C(=O)CCC(=O)Nc2nccs2)cc1 | -15.4% |
| O=C(NCc1ccco1)/C(=C\c1cccc([N+](=O)[O-])c1)NC(=O)c1ccco1 | 2.57% |
| O=C(COC(=O)c1ccc(N2CCCC2=O)cc1)c1ccc(OC(F)F)cc1 | -2.32% |
| O=C(CCC(=O)OCc1ccc(Cl)cc1)Nc1ccccc1 | -15.7% |
| CCN(CC)S(=O)(=O)c1ccc(NC(=O)CN(c2cccc(F)c2)S(C)(=O)=O)cc1 | -12.2% |
| CCOc1ccc(-n2c(SCC(=O)Nc3ccc(OC)cc3)nc3sc4c(c3c2=O)CCN(C)C4)cc1 | 4.16% |
| C#CCOc1ccccc1/C=C1/C(=O)ON=C1C | 3.31% |
| NS(=O)(=O)c1cccc(NC(=O)COC(=O)/C=C/c2ccco2)c1 | 26.6% |
| O=C(NNC(=O)C1C2CCC(C2)C1C(=O)O)c1ccc(Cl)cc1 (centres undefined) | 57.3% (active) |
| O=C(CSc1nc(-c2ccccc2)cs1)Nc1cccc([N+](=O)[O-])c1 | 81.3% (active) |
| O=C(N/N=C/c1c[nH]c2ccccc12)c1cc2ccccc2o1 | 51.6% (active) |
| Cc1cnc(NC(=O)C2CCCC2)s1 | 28.6% |
| O=C(Nc1c2c(nn1-c1ccccc1)CS(=O)(=O)C2)C1CCCC1 | -3.43% |
| O=C1N=C(N2CCCC2)S/C1=C\c1cccc(Br)c1 | 34.8% |
| COc1ccc(CCN2C(=O)C(C)=C(C)C2=O)cc1OC | 17.7% |

Reference: PubChem BioAssay AID2315 (National Center for Advancing Translational Sciences (NCATS), 2010)
